Screening data: PubChem, NMMLSC
MEKK2 WT-MEK5 = raises or lowers MEK5 binding to wildtype human MEKK2 PB1 domain | 1.1% of 290,000 active | bead flow cytometry, Alexa488-MEK5 binding to MEKK2 WT; actives lie on both sides | binding response (% of control), % at 10 µM | Q9Y2U5; in the data active = binding response below about 67% or above about 130%
MEKK2mut PB1 HTS = signal of MEK5 binding to mutant human MEKK2 PB1 domain; 0.35% of 290,000 active; percent response, % at 10 µM; bead flow cytometry, Alexa488-MEK5 binding to MEKK2 mutant; in the data active = percent response above about 24%, passing the limit was not always enough
GRK2 aptamer HTS = inhibitors of human GRK2 displacing RNA aptamer | P25098 | bead flow cytometry, FAM-aptamer displacement from GRK2 | inhibition of aptamer binding, % at 10 µM | 0.59% of 330,000 active | AID 488847;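 active = inhibition of aptamer binding above 40%, roughly 3 SD of noise, on plates passing a quality check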;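 note: median bead fluorescence of bound FAM aptamer so fluorescent compounds give negative values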
Target sequence (P25098 whole entry, looked up): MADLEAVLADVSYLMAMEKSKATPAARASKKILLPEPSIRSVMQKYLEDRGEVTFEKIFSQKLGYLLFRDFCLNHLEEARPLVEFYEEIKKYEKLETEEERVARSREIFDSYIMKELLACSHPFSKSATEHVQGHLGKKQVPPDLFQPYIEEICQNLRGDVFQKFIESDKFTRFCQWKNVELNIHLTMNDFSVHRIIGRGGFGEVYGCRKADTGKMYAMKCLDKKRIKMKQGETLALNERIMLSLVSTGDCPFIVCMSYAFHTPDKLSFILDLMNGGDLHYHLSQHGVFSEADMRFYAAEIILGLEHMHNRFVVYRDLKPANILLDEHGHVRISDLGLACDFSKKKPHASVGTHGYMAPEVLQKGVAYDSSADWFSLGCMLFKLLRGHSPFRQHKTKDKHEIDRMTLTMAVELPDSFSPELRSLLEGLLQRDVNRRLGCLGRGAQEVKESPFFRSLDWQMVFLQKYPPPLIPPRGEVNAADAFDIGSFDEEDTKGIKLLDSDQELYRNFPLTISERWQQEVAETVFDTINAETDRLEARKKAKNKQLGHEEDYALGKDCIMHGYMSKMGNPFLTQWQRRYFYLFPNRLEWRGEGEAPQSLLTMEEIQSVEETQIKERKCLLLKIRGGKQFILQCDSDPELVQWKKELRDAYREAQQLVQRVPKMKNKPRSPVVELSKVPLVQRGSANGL
MEKK3 PB1 HTS = raises or lowers MEK5 binding to the human MEKK3 PB1 domain. bead-based flow cytometry, Alexa488-MEK5 binding to MEKK3; actives lie on both sides; 0 = blocked by unlabeled MEK5, 100 = vehicle. binding response (% of control), % at 10 µM. 1.4% of 290,000 active. AID 1529;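 active = binding response more than 3 SD above or below the average of its plate-row segment, actives on both sides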;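 note: Alexa488 bead fluorescence after subtracting the streptavidin-only scavenger bead signal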
MEKK2wt confirm = raises or lowers MEK5 binding to wildtype human MEKK2, retest | shares compounds with MEKK3 PB1 HTS | bead flow cytometry, Alexa488-MEK5 binding to MEKK2 WT; actives lie on both sides | binding response (% of control), % at 10 µM | 2.4% of 5,900 active; in the data active = binding response below about 16% or above about 210%; inactive = in between
MEKK2mut confirm = signal of MEK5 binding to mutant human MEKK2, retest; bead flow cytometry, Alexa488-MEK5 binding to MEKK2 mutant; 2% of 5,900 active; percent response, % at 10 µM; AID 1893; shares compounds with MEKK3 PB1 HTS; in the data active = percent response mostly above about 71%, no sharp cut-off; inactive = mostly below about 38%;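 note: higher means compound restores mutant binding toward wildtype level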
MEKK3 confirm = MEKK3-MEK5 PB1 inhibition, single concentration confirmation; shares compounds with MEKK3 PB1 HTS; bead flow cytometry, Alexa488-MEK5 binding to MEKK3; active compounds read low; binding response (% of control), % at 10 µM; 1.8% of 5,900 active;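 active = binding response below 72% of control, or above a set upper limit, though filed actives all read lower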;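 note: 100% = DMSO only wells and 0% = binding blocked by excess unlabeled MEK5; lower values mean stronger disruption of MEK5 binding to MEKK3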
An asterisk follows results filed as active; [ ] = another dose, or the depositor's remark. Only some compounds are listed: those with a hit (about 2.5% of all), similar ones and a draw of the others.

How did COc1ccc(C2N(c3ccccn3)C(=O)C3CCCN32)c(OC)c1 (stereo not given) do in these assays?
MEKK2 WT-MEK5: 96; MEKK2mut PB1 HTS: -4; GRK2 aptamer HTS: 7; MEKK3 PB1 HTS: 94

What do the screens show for `O=C(CCSCc1cccc(Cl)c1)NCCc1ccc(Cl)cc1`?
MEKK2 WT-MEK5: 111; MEKK2mut PB1 HTS: 16; GRK2 aptamer HTS: 4; MEKK3 PB1 HTS: 104

Results for Cc1cccc(C)c1NS(=O)(=O)c1ccc(NC(=O)c2ccc(Cl)c([N+](=O)[O-])c2)cc1 ?
MEKK2 WT-MEK5: 115; MEKK2mut PB1 HTS: 1; GRK2 aptamer HTS: 0; MEKK3 PB1 HTS: 140*; MEKK2wt confirm: 100; MEKK2mut confirm: -2; MEKK3 confirm: 101

What do the screens show for `c1ccc(-c2cn3nc(-c4ccccc4)c(-c4ccccc4)nc3n2)cc1`?
MEKK2 WT-MEK5: 63*[inhibitor]; MEKK2mut PB1 HTS: -5; GRK2 aptamer HTS: 1; MEKK3 PB1 HTS: 107; MEKK2wt confirm: 61; MEKK2mut confirm: -20; MEKK3 confirm: 93

Results for S=C(NCCCN1CCOCC1)N1CCN(c2nc(-c3ccccc3)cs2)CC1 ?
MEKK2 WT-MEK5: 117; MEKK2mut PB1 HTS: 2; GRK2 aptamer HTS: 0; MEKK3 PB1 HTS: 100

What do the screens show for `CC(=O)N(C)c1ccc(NC(=O)Nc2ccc(C)c(C)c2)cc1`?
MEKK2 WT-MEK5: 107; MEKK2mut PB1 HTS: 5; GRK2 aptamer HTS: 1; MEKK3 PB1 HTS: 104

What do the screens show for `O=C(NC1CCCC1)C(c1cccnc1)N(C(=O)c1csnn1)C1CCCC1` (stereo not given)?
MEKK2 WT-MEK5: 104; MEKK2mut PB1 HTS: 3; GRK2 aptamer HTS: 0; MEKK3 PB1 HTS: 75*[inhibitor]; MEKK2wt confirm: 101; MEKK2mut confirm: 1; MEKK3 confirm: 101

How did CCOC(=O)C1CCN(C(=O)c2c(-c3c(F)cccc3Cl)noc2C)CC1 do in these assays?
MEKK2 WT-MEK5: 115; MEKK2mut PB1 HTS: 8; GRK2 aptamer HTS: 0; MEKK3 PB1 HTS: 127*; MEKK2wt confirm: 100; MEKK2mut confirm: -6; MEKK3 confirm: 101

How did CCOc1ccc(NC(=O)c2cc3cc4ccc(OC)cc4nc3o2)cc1 do in these assays?
MEKK2 WT-MEK5: 1.0*[inhibitor]; MEKK2mut PB1 HTS: -14; GRK2 aptamer HTS: 0; MEKK3 PB1 HTS: 2.0*[inhibitor]; MEKK2wt confirm: 94; MEKK2mut confirm: -2; MEKK3 confirm: 103

Results for CS(=O)(=O)c1cccc(C(=O)OCC(=O)NC(=O)Nc2ccccc2F)c1 ?
GRK2 aptamer HTS: 0

What do the screens show for `O=c1c2ccccc2nc(/C=C/c2c[nH]c3ccccc23)n1-c1ccc([N+](=O)[O-])cc1`?
MEKK2 WT-MEK5: 95; MEKK2mut PB1 HTS: -2; GRK2 aptamer HTS: 0; MEKK3 PB1 HTS: 75*[inhibitor]; MEKK2wt confirm: 96; MEKK2mut confirm: -7; MEKK3 confirm: 96

Results for CN(C)CCCN(C(=O)c1sc2ccccc2c1Cl)c1nc2ccc(F)cc2s1 ?
MEKK2 WT-MEK5: 143*; MEKK2mut PB1 HTS: 5; GRK2 aptamer HTS: 0; MEKK3 PB1 HTS: 111; MEKK2wt confirm: 179; MEKK2mut confirm: 36; MEKK3 confirm: 105

Results for CN1CCc2c(sc3c2C(=O)NC(c2ccc(-c4cccc(Cl)c4)o2)N3)C1 (stereo not given) ?
MEKK2 WT-MEK5: 170*; MEKK2mut PB1 HTS: 42; GRK2 aptamer HTS: 0; MEKK3 PB1 HTS: 82; MEKK2wt confirm: 127; MEKK2mut confirm: 48; MEKK3 confirm: 104

How did CCOC(=O)C1(C)NC(c2cc(OC)c(OC)c(OC)c2)C2C(=O)N(CC)C(=O)C21 (stereo not given) do in these assays?
MEKK2 WT-MEK5: 2.0*[inhibitor]; MEKK2mut PB1 HTS: -14; GRK2 aptamer HTS: 0; MEKK3 PB1 HTS: 2.0*[inhibitor]; MEKK2wt confirm: 108; MEKK2mut confirm: 6; MEKK3 confirm: 104

What do the screens show for `CC1CCC(NC(=S)NCCN(C)C)CC1` (stereo not given)?
MEKK2 WT-MEK5: 101; MEKK2mut PB1 HTS: -5; GRK2 aptamer HTS: 0; MEKK3 PB1 HTS: 102

What do the screens show for `CC1(c2ccc(OC(F)F)cc2)NC(=O)N(CC(=O)Nc2ccc(OC(F)F)cc2)C1=O` (stereo not given)?
MEKK2 WT-MEK5: 102; MEKK2mut PB1 HTS: -2; GRK2 aptamer HTS: 1; MEKK3 PB1 HTS: 102

Results for CC(=O)Nc1ccc(NC(=O)C(C)OC(=O)CNC(=O)c2ccc(-c3ccccc3)cc2)cc1 (stereo not given) ?
GRK2 aptamer HTS: 0

Results for O=[N+]([O-])c1c(NCCCO)cc(SCc2ccco2)c2nonc12 ?
MEKK2 WT-MEK5: 101; MEKK2mut PB1 HTS: 4; GRK2 aptamer HTS: 6; MEKK3 PB1 HTS: 106

Results for C(=C\c1nccc2c1[nH]c1ccccc12)/c1ccccc1 ?
MEKK2 WT-MEK5: 121; MEKK2mut PB1 HTS: 15; GRK2 aptamer HTS: 3; MEKK3 PB1 HTS: 99

Results for CC(C)(C)c1ccc(OCC(O)CN(CCO)CC(O)Cn2ccc3ccccc32)cc1 (stereo not given) ?
MEKK2 WT-MEK5: 106; MEKK2mut PB1 HTS: 0; GRK2 aptamer HTS: 0; MEKK3 PB1 HTS: 133*; MEKK2wt confirm: 115; MEKK2mut confirm: 5; MEKK3 confirm: 103

Results for CC(C)NCC(O)Cn1c2c(c3ccccc31)CCc1c-2cnn1-c1ccccc1 (stereo not given) ?
MEKK2 WT-MEK5: 176*; MEKK2mut PB1 HTS: 30*; GRK2 aptamer HTS: 2; MEKK3 PB1 HTS: 110; MEKK2wt confirm: 149; MEKK2mut confirm: 25; MEKK3 confirm: 106

How did N#C/C(N=Nc1ccccc1O)=N\Nc1ccccc1O do in these assays?
GRK2 aptamer HTS: 2

How did COCCNC(=O)Cc1cn(C)c2ccccc12 do in these assays?
MEKK2 WT-MEK5: 112; MEKK2mut PB1 HTS: 19; GRK2 aptamer HTS: 2; MEKK3 PB1 HTS: 110

Results for COc1ccc(N2CCN(C(=O)COC(=O)c3oc4ccccc4c3C)CC2)cc1 ?
GRK2 aptamer HTS: 0

What do the screens show for `Cc1ccc(-c2cc(C(=O)Nc3nccs3)c3ccccc3n2)c(C)c1`?
MEKK2 WT-MEK5: 106; MEKK2mut PB1 HTS: 0; GRK2 aptamer HTS: 5; MEKK3 PB1 HTS: 152*; MEKK2wt confirm: 105; MEKK2mut confirm: -6; MEKK3 confirm: 101

What do the screens show for `CS(=O)(=O)N1CCN(c2ccc(NC(=O)c3cccnc3Cl)cc2)CC1`?
MEKK2 WT-MEK5: -3.0*[inhibitor]; MEKK2mut PB1 HTS: -20; GRK2 aptamer HTS: 0; MEKK3 PB1 HTS: 1.0*[inhibitor]; MEKK2wt confirm: 96; MEKK2mut confirm: -7; MEKK3 confirm: 84

Results for O=C(NNC(=S)Nc1cccc(C(F)(F)F)c1)c1cccc(Cl)c1 ?
MEKK2 WT-MEK5: 99; MEKK2mut PB1 HTS: -1; GRK2 aptamer HTS: 0; MEKK3 PB1 HTS: 100
